High-throughput results deposited in PubChem by several laboratories.
Hits are enriched below; roughly 12% of the tested compounds scored in any of these assays.
ROMK primary = ROMK potassium channel modulators, primary screen, cell-based, thallium flux, MLSMR library; ATP-sensitive inward rectifier potassium channel 1 (Homo sapiens), P48048; Tet-inducible ROMK, thallium flux fluorescence; actives lie on both sides; B-score at 10 µM; hit rate 2% among 130,000; AID 1918, 2009;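 active means signal ratio slope over the read window, or its plate-corrected B-score, at least 3 SD from the plate mean, either direction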;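 further: B-score of the F/F0 ratio slope over 7 to 12 s after thallium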
KCC2 mod = KCC2 cotransporter modulators, thallium flux, primary screen, cell-based, HEK293 KCC2, FluoZin-2 fluorescence, MLSMR. KCC2 cells, thallium flux FluoZin-2 fluorescence. B-score of Tl+ flux slope (higher = more flux/activation; lower = inhibition) at 10 µM. Solute carrier family 12 member 5 (Homo sapiens), Q9H2X9. AID 1456, 2008. hit rate 2.2% among 190,000;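 active means thallium flux slope and its plate-corrected score both differing from the plate sample mean at a set confidence after two filtering rounds, in either direction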;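 further: slope of fluorescence scaled to starting intensity during 10 to 20 s after thallium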
WT yeast gro inh = growth inhibition of WT strain, primary screen, mitochondrial fusion inhibitor project, WT and mutant strains, chemical genetic | mitochondrial fusion phenotypic screen | inhibition, % at 10 µM | hit rate 2.1% among 190,000 | AID 1362, 2008; in the data active means inhibition above about 58%; tested in S. cerevisiae
m-calpain inh = inhibitors of pig calpain II, primary screen, biochemical, fluorogenic peptide substrate, 1536-well; purified calpain II, 30 min; inhibition, % at 16 µM; hit rate 0.37% among 220,000;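 active means inhibition above about 50%, limit read from the data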
L major viab = Leishmania major promastigote growth inhibition, primary screen | Leishmania major promastigotes, resazurin fluorescence viability | inhibition, % at 10 µM | hit rate 9% among 200,000; in the data active means inhibition above about 50%;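 further: promastigotes grown with compound for 44 hours at 28 °C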
Starred values were filed as active, the others as inactive; · = no result given.

SMILES	ROMK primary	KCC2 mod	WT yeast gro inh	m-calpain inh	L major viab
O=C(CSc1nc2ccccc2o1)N/N=C/c1ccc(C(=O)O)cc1	-0.33	0.84	·	4	·
CCOC(=O)c1sc(NC(=O)C(CC)Sc2nc3ccccc3[nH]2)nc1C (stereo not given)	-0.52	-0.82	·	·	54*
Clc1cccc(-c2nc(NCCCN3CCOCC3)c3ccccc3n2)c1	-2.6	-0.019	24	-6	80*
NS(=O)(=O)c1ccc(CNC(=O)/C=C/c2c(F)cccc2Cl)cc1	0.014	-0.6	-11	-3	-7
CCc1nc(NCc2ccc3c(c2)OCO3)c2oc3ccccc3c2n1	·	0.18	2	16	72*
Cc1nnc(N/N=C/c2ccco2)n1N	-0.57	0.15	-23	-32	-4
CCCCN(Cc1ccccc1)C(=O)c1cnc2n(c1=O)CCS2	-0.018	·	2	-25	-1
Cc1cccc(C(=O)N/N=C2\CS(=O)(=O)N(C)c3ccsc32)c1	·	·	·	-10	·
COC(=O)c1sc2ccccc2c1NC(=O)c1ccc(S(=O)(=O)N2CCCC(C)C2)cc1 (stereo not given)	·	-0.99	-1	-71	8
CCOC(=O)C1=C(N)c2ccccc2CC1C(C)C (stereo not given)	0.16	-1.3	27	31	-2
COc1ccc(-n2c(=O)c3ccccc3n(CC(=O)NC3CCCC3)c2=O)cc1	·	·	12	-15	-5
COC(=O)c1cc(=O)n(Cc2cccs2)c(=Nc2ccc(F)cc2)s1	·	-0.021	37	7	98*
Cc1ccccc1N(CC(=O)NCCc1ccccc1)C(=O)c1ccc(N2CCCC2)nc1	·	-1.5	21	-7	61*
Fc1ccc(CN2CCN3CCCC3C2C2CCCCC2)cc1F (stereo not given)	·	0.0024	20	-18	99*
CC(C)CC(=O)N1CCN(CC2CC=CCC2)CC1 (stereo not given)	-0.23	0.48	-9	-3	27
COc1cccc(N/N=C(\C#N)S(=O)(=O)C(C)(C)C)c1	-0.76	-0.6	-3	-23	-5
O=C(NN=C(Cc1ccccc1)Cc1ccccc1)c1ccccc1F	0.022	0.15	-20	9	64*
CC(C1CCN(Cc2nc(C3CC3)no2)CC1)N1CCOCC1 (stereo not given)	2.1	-0.8	6	4	78*
CN(C)C(=O)COC(=O)c1ccc(S(=O)(=O)NCc2ccco2)cc1	·	0.79	·	-14	·
COc1ccc(/C(C#N)=C/c2ccccn2)cc1	0.7	-0.61	·	-76	·
CC1CCc2nc(NC(=O)CN3CCN(Cc4ccc5c(c4)OCO5)CC3)sc2C1 (stereo not given)	·	·	17	-20	99*
COCCCNCCCOc1ccc(Cl)cc1C(C)(C)C	-0.85	0.036	30	-11	100*
CC1CCc2c(C(=O)Oc3cccc(-n4cnnn4)c3)csc2C1 (stereo not given)	-0.34	·	61*	41	7
Cc1ccc(C)c2[nH]c(=O)c(C(c3nnnn3CCc3ccccc3)N3CCOCC3)cc12 (stereo not given)	-0.15	-1.2	-5	-115	100*
CC1CCCC(NC(=O)c2cn(C)c3ccc(S(=O)(=O)N4CCCC4)cc3c2=O)C1C (stereo not given)	·	-1	-16	-28	63*
SMILES	ROMK primary	KCC2 mod	WT yeast gro inh	m-calpain inh	L major viab
COc1cc(OC)cc(-c2nc3ccccc3c(=O)n2OC(=O)c2ccc(C)c(C)c2)c1	0.21	-1.3	3	-30	73*
COc1cc(OC)c(NC(=O)Cn2cccc2)cc1Cl	-0.11	·	-4	0	-1
O=C(CCC1CCCCC1=O)c1ccccc1 (stereo not given)	·	0.89	2	-21	-2
COC(=O)c1cc2ccsc2n1CC(=O)N(C)C1CCCCC1	-0.37	-0.097	-12	22	1
Nc1nonc1-c1noc(CCCCCN2C(=O)c3ccccc3C2=O)n1	·	-1.9	15	51*	0
COc1ccc(N(CC(=O)NCCC2=CCCCC2)S(=O)(=O)c2ccccc2)cc1OC	1.6	-0.015	-6	-6	73*
Cc1nn(Cc2ccc([N+](=O)[O-])cc2)c(=O)n1-c1cccc(Cl)c1	-0.73	-0.39	-7	-1	-8
COc1cc(NC(=S)N2CCc3ccccc3C2)cc(OC)c1	-0.0012	-0.75	40	13	-7
CC(=O)Nc1ccc(S(=O)(=O)N2CCN(C34CC5CC(CC(C5)C3)C4)CC2)cc1	-0.82	·	6	6	-1
Cc1ccc(C2/C(=C(\O)c3c(C)nc4ccccn34)C(=O)C(=O)N2CCN(C)C)o1 (stereo not given)	0.1	1.3	·	-22	·
CCOc1ccc(C(=O)NC(=S)Nc2ccc(N3CCCCC3)cc2)cc1[N+](=O)[O-]	·	2	28	17	99*
Cc1ccc(OCC(O)CNS(=O)(=O)c2ccccc2C(=O)N2CCCCC2)cc1 (stereo not given)	·	-0.019	11	-4	-11
O=C1NC(Cc2c[nH]c3ccccc23)C(=O)N1CCOc1ccc(F)cc1 (stereo not given)	·	-0.94	-9	7	-1
CS(=O)(=O)N(CC(=O)NCc1ccco1)c1cccc([N+](=O)[O-])c1	-0.81	0.059	7	-25	-1
CCN(CC)CCNC(=O)Cn1cnc2sc(C)c(S(=O)(=O)N3CCN(c4ncccn4)CC3)c2c1=O	-0.59	0.13	-2	-25	1
Cn1nc([N+](=O)[O-])c(C(C#N)c2ccccn2)c(Cl)c1=O (stereo not given)	-0.24	-0.18	-15	-149	100*
COc1ccc(N2CCN(C(C)C(=O)N3CCCC3)CC2)cc1 (stereo not given)	-0.22	1.1	2	22	-4
Cc1cccc(N/C=C(\[N+](=O)[O-])S(=O)(=O)c2ccccc2)c1C	1.1	0.49	-24	-5	-6
O=C(O)CSc1nnc(Cc2cccc3ccccc23)n1-c1cc(C(F)(F)F)cc(C(F)(F)F)c1	·	-0.099	·	0	·
CCCCC(c1nnnn1CC1CCCO1)N1CCN(c2cc(Cl)ccc2C)CC1 (stereo not given)	-0.41	-0.037	60*	17	44
COc1ccccc1N1C(=S)NC2CS(=O)(=O)CC21 (stereo not given)	-0.36	0.62	·	5	·
CC(C)(C)NC(=O)[C@H]1CC[C@H]2[C@@H]3CC[C@H]4NC(=O)C=C[C@]4(C)[C@H]3CC[C@]12C	·	-0.23	12	23	·
O=C(Nc1nnc(-c2cccs2)o1)C1CC1	·	-0.27	-6	-25	-3
CC(NCc1ccc(OCc2ccc(Cl)cc2)cc1)C(O)c1ccccc1 (stereo not given)	-0.56	0.049	94	3	100*
O=C(CSc1nnc(-c2ccccc2)c(-c2ccccc2)n1)Nc1ccc(Br)cn1	·	0.038	30	-1	66*
Oc1cccc(Nc2nc(NCC3CCCO3)c3ccccc3n2)c1 (stereo not given)	·	·	-2	9	100*
Cc1ccc(NCN2C(=O)C3CC=CCC3C2=O)cc1 (stereo not given)	1.2	-0.69	-20	-21	0
